# MITF inh: inhibitors of human MITF | O75030 | AlphaScreen MITF homodimerization, bead proximity signal | inhibition, % at 2.6 µM | 0.91% of 650,000 active | AID 1259374; in the data active = inhibition above about 50%;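 note: 0% = vehicle wells with protein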
# FBW7 act: activators of human E3 ligase FBW7 | Q969H0 | AlphaScreen FBW7–phospho-cyclin E peptide binding, activator screen | normalized activity (activation), % at 26.1 µM | 0.13% of 650,000 active; in the data active = normalized activity above about 1.9%;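 note: purified mutant Fbw7 with reduced substrate affinity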
# GPR151 ag: activators of human GPR151. AID 1508602. PathHunter beta-arrestin GPR151 cells, luminescence. 1% of 650,000 active. Q8TDV0. activation, % at 11.2 µM; in the data active = activation above about 4.9%;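 note: 0% = median of compound wells and 100% = cells with positive control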
# Target sequence (Q8TDV0 whole entry, looked up): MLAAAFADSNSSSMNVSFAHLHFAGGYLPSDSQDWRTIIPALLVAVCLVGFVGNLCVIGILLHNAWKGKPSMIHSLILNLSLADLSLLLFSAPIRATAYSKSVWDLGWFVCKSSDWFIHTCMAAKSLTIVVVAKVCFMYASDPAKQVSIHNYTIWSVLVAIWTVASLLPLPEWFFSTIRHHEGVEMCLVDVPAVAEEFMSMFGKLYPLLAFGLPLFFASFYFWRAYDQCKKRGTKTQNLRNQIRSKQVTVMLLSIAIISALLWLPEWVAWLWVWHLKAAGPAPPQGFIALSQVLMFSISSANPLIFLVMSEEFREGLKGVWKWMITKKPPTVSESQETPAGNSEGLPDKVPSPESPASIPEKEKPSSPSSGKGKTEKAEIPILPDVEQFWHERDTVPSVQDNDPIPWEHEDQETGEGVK
# TEAD-YAP inh: TEAD-YAP interaction inhibition. HEK-TIYL cells, TEAD-Gal4/YAP UAS-luciferase luminescence. inhibition, % at 9.12 µM. 1.4% of 640,000 active; in the data active = inhibition above about 32%;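 note: 0% = median of test compound wells and 100% = reference inhibitor wells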
# Starred values were filed as active, the others as inactive. Sampled rows, rich in hits. Any-hit rate of the full collection: about 3.5%.
SMILES,MITF inh,FBW7 act,GPR151 ag,TEAD-YAP inh
CCc1cccc(C)c1NC(=O)C(C)C,16,1,-1,-5
COCC(=O)N(CC1CCCO1)c1nnc(C)s1 (stereo unspecified),5,0,-4,34*
CC(C)c1cc(=O)oc2cc(O)ccc12,13,0,-1,-1
CC[n+]1c(/C=C2\C=Cc3cc(C)ccc3N2C)sc(C)c1C,19,0,2,61*
CCOc1ccc2[nH]c(=O)c(CN(CCOC)C(=O)Nc3ccc(F)cc3)cc2c1,1,0,1,37*
COc1cc(NC(=O)c2cccc(N3CCCC3CO)n2)cc(OC)c1OC (stereo unspecified),-1,0,0,35*
CCOC(=O)C(=N\O)/C(C)=N/NC(=O)CC#N,71*,0,-1,-6
COC(=O)c1ccc(C)c(NS(=O)(=O)c2ccc(SC)cc2)c1,15,1,0,47*
CC(C)(C)OC(=O)N/N=C/c1cccc(O)c1,3,0,-4,84*
O=C(CN1CCC(N2CCCCC2)CC1)N(c1ccccc1)c1ccc(O)cc1,9,0,0,-3
COc1ccc(-n2ncc3c(NC(C)(C)C)ncnc32)cc1,4,0,1,36*
CCOC(=O)C1CCN(Cc2ccc(Cl)cc2Cl)CC1,39,0,0,-1
COc1ccc(CCN2CCC(NCCc3ccccn3)CC2)cc1,8,1,0,7
COc1cc(Br)c(C2CC(=O)NC(C)=C2C(=O)OCCc2ccccc2)cc1OC (stereo unspecified),-3,0,0,1
O=C(CC(=O)NC1CCCCC1)N/N=C/c1ccc(Cl)cc1Cl,8,0,0,0
COC(=O)Nc1ccc(S(=O)(=O)N2CCCc3ccccc32)cc1,7,0,2,56*
NC(=S)n1nc2ccc3nn(C(N)=S)nc3c2n1,8,0,-1,-12
Cc1ccc(NC(=O)Cn2nnc(-c3ccc(C)cc3-n3cnnn3)n2)c(C)c1,5,0,0,11
O=c1oc(-c2ccccc2F)nc2sc3c(c12)CCCC3,8,0,0,0
COc1ccc2[nH]c(C)c(CN(C)C)c(=O)c2c1,-3,0,0,15
Cc1ccc(Nc2nc(-c3c(C)nc4sccn34)cs2)c(C)c1,-3,0,1,50*
Cc1csc(-c2cnn3c(N4CCN(C)CC4)ccnc23)c1,-13,0,-1,32*
CC(=O)N1CCCN(c2nc3nonc3nc2NCc2cccs2)CC1,13,0,0,7
COc1cc(/C=C(/C#N)C(=O)Nc2ccc(O)cc2)cc(I)c1O,-7,0,0,50*
CCOC(=O)CNC(=O)Cn1cnc2c(nnn2Cc2ccc(C)cc2)c1=O,6,0,1,14
SMILES,MITF inh,FBW7 act,GPR151 ag,TEAD-YAP inh
COc1cc(C(=O)Nc2cccnc2)ccc1OCc1c(Cl)cccc1Cl,7,0,2,39*
COc1cc(N)c(Cl)cc1C(=O)OCC(=O)NCCc1ccc(Cl)cc1Cl,6,0,3,2
CC(=O)N1CCN(Cc2ccc3c(c2)CN(Cc2ccc(Cl)cc2)CCO3)CC1,6,0,0,47*
CC(=O)NC(Cc1ccc(F)cc1)C(=O)NC1CCN(C(=O)c2cccc(C)c2)CC1 (stereo unspecified),19,0,-1,4
COc1cc(S(=O)(=O)NCc2cccnc2)ccc1Cl,1,0,-1,8
Cc1csc(NC(=O)CSc2nnc(-c3ccccn3)n2-c2ccccc2Cl)n1,-3,0,0,62*
Cc1cccc(NC(=O)C2CCCN(S(=O)(=O)c3ccc4c(c3)oc(=O)n4C)C2)n1 (stereo unspecified),-12,0,0,34*
Cc1ccc(/C=N/NC(=O)CCc2c(C)n[nH]c2C)cc1,4,0,0,33*
O=C(NCCc1ccccc1)c1ccc2c(c1)NC(=O)c1ccccc1S2,-1,0,0,53*
Cc1nc2c(ccc3nc(NC(=O)c4ccccc4[N+](=O)[O-])sc32)s1,18,0,-1,-21
COc1ccccc1CNC(=O)c1oc2ccc(S(=O)(=O)N3CCOCC3)cc2c1C,0,0,0,-13
CCCNc1nc(Nc2ccccn2)nc2c1ncn2-c1ccccc1,6,0,-1,22
CCOc1cccc(CN2CCOc3ccc(C(O)c4ccncc4)cc3C2)c1 (stereo unspecified),16,0,0,-4
CC(=O)Nc1ccc(NC(=O)Cn2cnc3c(cnn3C(C)(C)C)c2=O)cc1,18,4.0*,0,2
CCOc1ccccc1NC(=O)C(C)Oc1ccc(OC)cc1 (stereo unspecified),-3,0,0,48*
COC(CNC(=O)c1ccc2c(c1)N=C(C)c1cc(Cl)ccc1S2)OC,-1,0,1,38*
CN1CCN(CCCNC(=O)c2cc3c(-c4ccc(Cl)cc4)nn(C)c3s2)CC1,14,1,2,-5
Cc1ccccc1-n1c(SCC(=O)Nc2nccs2)nnc1-c1ccccn1,2,0,0,37*
O=c1oc2ccccc2cc1-c1cn(-c2ccc(F)cc2)c(=S)[nH]1,-11,0,-1,72*
O=C(NCCCn1ccnc1)c1ccc(C#Cc2ccccc2)o1,4,0,2,35*
COCCCNC(=O)CSc1nc2ccsc2c(=O)n1Cc1ccccc1Cl,-1,0,0,-6
O=C(NCCOc1cccnc1)c1ccc(-n2cc(NC(=O)c3ccoc3)cn2)cc1,-10,0,-1,52*
CCOc1ccc2nc(N3CCCCC3)sc2c1,3,0,-6,53*
O=C(N/N=C/c1ccc([N+](=O)[O-])o1)/C(=C/C=C/c1ccccc1)NC(=O)c1ccccc1,-13,0,2,6
COc1cccc(/C=N\NC(=O)CNc2ccc(C)cc2)c1O,-24,0,0,-3
COc1cccc(C(c2sc3nc(C)nn3c2O)N2CCC(C(N)=O)CC2)c1 (stereo unspecified),-1,0,0,6
COc1cccc(/C=N/NC(=O)c2cc3ccccc3cc2O)c1O,24,0,-6,53*
NC(=O)c1sc2nc3c(c(-c4cccs4)c2c1N)CCCCC3,-5,0,1,36*

# Compound activity from PubChem BioAssay.
